Mdm2 MdmX PPI = inhibitors of human Mdm2-MdmX association, primary screen, cell-based, luminescence, split luciferase, SaOS-2, uHTS; 330,000 tested, 3% active; SaOS-2 split-luciferase Mdm2/MdmX complementation; Protein Mdm4 (Homo sapiens) + E3 ubiquitin-protein ligase Mdm2 (Homo sapiens), …; inhibition, % at 8 µM; AID 485346, 2010;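 active means inhibition of at least 50% at 8 µM in the primary screen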
Target sequence (O15151 whole entry, looked up): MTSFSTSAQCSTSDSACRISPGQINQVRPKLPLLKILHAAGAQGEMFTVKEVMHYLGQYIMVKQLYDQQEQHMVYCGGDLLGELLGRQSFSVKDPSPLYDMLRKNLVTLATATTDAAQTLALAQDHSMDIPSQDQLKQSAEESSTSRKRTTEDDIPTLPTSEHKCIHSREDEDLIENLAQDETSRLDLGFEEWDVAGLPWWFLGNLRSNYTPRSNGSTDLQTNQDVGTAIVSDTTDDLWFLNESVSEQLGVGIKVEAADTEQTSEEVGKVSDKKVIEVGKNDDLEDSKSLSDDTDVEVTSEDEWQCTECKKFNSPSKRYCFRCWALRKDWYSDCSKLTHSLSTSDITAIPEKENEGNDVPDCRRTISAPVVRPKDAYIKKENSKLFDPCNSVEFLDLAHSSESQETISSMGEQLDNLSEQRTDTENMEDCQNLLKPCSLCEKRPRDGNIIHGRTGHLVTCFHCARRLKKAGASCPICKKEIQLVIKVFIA
Target sequence (Q00987 whole entry, looked up): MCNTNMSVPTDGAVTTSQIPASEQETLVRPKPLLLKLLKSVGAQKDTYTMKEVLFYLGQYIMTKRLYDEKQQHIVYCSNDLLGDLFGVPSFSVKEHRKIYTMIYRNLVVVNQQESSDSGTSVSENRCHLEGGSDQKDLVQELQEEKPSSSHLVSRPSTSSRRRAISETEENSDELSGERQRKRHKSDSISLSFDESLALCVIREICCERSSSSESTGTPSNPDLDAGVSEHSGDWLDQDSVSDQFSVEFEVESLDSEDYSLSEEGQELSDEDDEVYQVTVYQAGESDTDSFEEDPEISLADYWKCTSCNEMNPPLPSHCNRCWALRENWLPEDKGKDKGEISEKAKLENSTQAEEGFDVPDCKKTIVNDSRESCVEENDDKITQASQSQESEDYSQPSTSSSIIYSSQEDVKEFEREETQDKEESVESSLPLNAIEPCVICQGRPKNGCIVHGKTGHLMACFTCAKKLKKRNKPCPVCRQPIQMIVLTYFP
Shn3 inh set2 = reduction of Shn3 3'UTR firefly luciferase signal, primary screen, Schnurri-3 inhibitor project, cell-based, Clone20 osteoblasts, set 2. Clone20 osteoblast Shn3 3'UTR firefly luciferase, 24 h. inhibition, % at 12.5 µM. 360,000 tested, 0.52% active. AID 588674, 2011;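 active means mean inhibition of at least 75% with every replicate also reaching 75%; inconclusive means mean inhibition at least 75% but some replicate below; inactive means mean inhibition below 75%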;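 further: 0% = median of neutral control wells and 100% = pilot-screen positive control compound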
PAX8 reporter = inhibitors of PAX8-driven TPO luciferase reporter, primary screen, RMG-I cells, single concentration; AID 652154, 2013; inhibition, % at 12.6 µM; 360,000 tested, 1.2% active; SteadyGlo, 24 h;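 active means mean replicate inhibition at least 60% with every replicate also reaching 60%; inconclusive means only one of the two criteria is met; inactive means mean below 60% and not all replicates reaching 60%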;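 further: luciferase light reporting Pax8 driven TPO promoter activity; plate controls were median of neutral control wells for no effect and mitoxantrone controls for full effect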
Gli-Sufu block = Gli-Sufu pathway antagonists, primary screen, luciferase luminescence, Sufu-KO-LIGHT cells, uHTS. inhibition, % at 5 µM. Sufu-KO-LIGHT fibroblasts, Gli luciferase reporter luminescence. 340,000 tested, 0.74% active;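 active means inhibition above about 55%, limit read from the data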;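 further: 0% = DMSO-treated cells and 100% = wells with medium but no cells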
Beta cell apopt = inhibitors of cytokine-induced beta cell apoptosis, primary screen, luminescence; INS-1E cytokine-induced death, ATP luminescence, 48 h; percent of positive-control rescue, neutral wells zero; protection from apoptosis, % (no concentration beside the values); 300,000 tested, 0.8% active;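 active means Every replicate reaches about 75%, or at least half do and their mean reaches it too, limit read from the data; inconclusive means At least half of replicates reach the limit but their mean does not; inactive means Under half of replicates reach the limit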;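 further: 0% = cytokine-treated negative control wells and 100% = positive control rescue; higher means more ATP so stronger rescue from cytokine killing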
CSC inhib = cancer stem cell viability inhibitors, primary screen, luminescence; cancer stem cell-like cells viability; 300,000 tested, 1.1% active; AID 2717, 2010; inhibition, % at 7.5 µM; in the data active means inhibition above about 75%; inconclusive means no clear call, values can overlap the other calls; tested in HMLE shEcad cells
Mdm2 MdmX conf = Mdm2-MdmX complex disruptors, retested hits, confirmation, luminescence, single concentration. inhibition, % at 8 µM. shares compounds with Mdm2 MdmX PPI. 10,000 tested, 55% active. Mdm2-MdmX binding, luminescent assay; in the data active means inhibition above about 40%
Full FLuc ctr = full-length luciferase signal inhibition, confirmation, counter-screen for Mdm2/MdmX interaction inhibitor project, cell-based, single concentration, SaOS-2 | AID 504607, 2011 | shares compounds with Mdm2 MdmX PPI | SaOS-2 full-length luciferase counterscreen, luminescence | inhibition, % at 8 µM | 6,200 tested, 77% active;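 active means mean inhibition at 8 µM reaching about 37%, which flags the compound as non-specific, limit read from the data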;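 further: p53-null SaOS-2 cells with luciferase driven by a doxycycline-inducible promoter; compound on cells about two nights before reading with doxycycline added after day one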
An asterisk follows results filed as active; ? = inconclusive; nt = no result given. Compounds with a hit are over-represented: about 4% of the library has one in this group of screens.

SMILES	Mdm2 MdmX PPI	Shn3 inh set2	PAX8 reporter	Gli-Sufu block	Beta cell apopt	CSC inhib	Mdm2 MdmX conf	Full FLuc ctr
Cc1ccc(NC(=S)NCc2ccc3[nH]c4c(c3c2)CCCC4)cc1	72*	1	-6	1	-4	nt	8	nt
CCOc1ccc(-n2c(-c3ccccc3)c[nH]c2=S)cc1	-8	-4	9	-13	-5	-3	nt	nt
COc1ccccc1NC(=O)N[C@H]1CC[C@H](CCNC(=O)Cc2ccccn2)O[C@H]1CO	nt	nt	-1	nt	nt	nt	nt	nt
COc1ccc(CN(C)C[C@H]2Oc3ccc(NC(=O)C4CC4)cc3CC(=O)N([C@H](C)CO)C[C@@H]2C)cc1	nt	nt	-24	nt	nt	nt	nt	nt
COc1ccc(-c2cccc(-c3cc(=O)oc4cc5c(cc34)OCO5)c2)cc1	54*	-8	-13	-4	nt	nt	24	nt
CCCNC(=O)C[C@H]1C[C@H]2c3cc(NC(=O)Nc4ccccc4)ccc3O[C@H]2[C@@H](CO)O1	nt	nt	12	nt	nt	nt	nt	nt
O=C(C[C@H]1C[C@H]2c3cc(NC(=O)CC4CC4)ccc3O[C@H]2[C@@H](CO)O1)NCc1ccc2c(c1)OCO2	nt	nt	-26	nt	nt	nt	nt	nt
COc1cc(-c2ccc3sc(-c4ccsc4)c(C#CCO)c3c2)cc(OC)c1OC	74*	24	32	3	6	-17	39	69*
Cc1ccc(C(=O)c2no[n+]([O-])c2C(=O)c2ccc(C)cc2)cc1	51*	20	7	8	4	36	9	nt
COc1cc(C(N)=O)cc(Br)c1OC	59*	1	nt	-14	-3	-2	2	nt
Oc1nc(Nc2ccc(F)cc2)sc1/C=C1\C=Nc2ccccc21	-9	-11	-24	-13	8	66	nt	nt
CC(C)(C)c1ccc(-c2noc(CCC(=O)Nc3cccnc3)n2)cc1	55*	36	87*	71*	5	nt	53*	22
COc1ccc(/C=N/Nc2cc(N3CCOCC3)ncn2)c(OC)c1	28	6	-10	-3	1	-15	nt	nt
COC(=O)c1ccc2nc(NC(=O)CCS(=O)(=O)c3ccccc3)sc2c1	91*	11	58	-23	-8	35	68*	27
C[C@@H]1CN([C@@H](C)CO)C(=O)c2cc(NC(=O)Cc3ccccc3)ccc2O[C@H]1CN(C)C(=O)Nc1cccc2ccccc12	nt	nt	1	nt	nt	nt	nt	nt
Cc1ccc(-c2c(C#N)c(N)n3c(nc4ccccc43)c2C#N)cc1	77*	38	nt	29	80*	71	55*	58*
COc1ccc2nc(C)cc(Nc3ccc(N4CCN(C)CC4)cc3)c2c1	99*	-17	59	9	73	22	90*	36*
CCN1CCN(Cc2ccc(NC(=O)c3cc(NC(=O)c4cncc(-c5ccc(C#N)cc5)c4)cc(OC)c3)cc2C(F)(F)F)CC1	100*	98*	108*	10	87*	31	20	nt
CS(=O)(=O)c1ccc(-c2sc3ccccc3c2C#CCCO)cc1	17	-9	?	14	3	63	nt	nt
O=C(N/N=C/c1ccc(O)c(O)c1)c1cccc(S(=O)(=O)N2CCCCC2)c1	-3	-4	13	-2	-1	10	nt	nt
CO[C@H]1CN(C)C(=O)c2cc(NC(=O)Nc3ccc(Cl)cc3)ccc2OC[C@@H](C)N(C(=O)Nc2c(C)noc2C)C[C@H]1C	nt	nt	27	nt	nt	nt	nt	nt
CC(C)(C)c1cc(NC(=O)CCl)n(-c2ccccc2)n1	79*	0	20	-1	-15	15	58*	24
COc1ccc(-n2nnnc2SCC(=O)c2cccc(OC)c2)cc1	49	-18	nt	-6	3	44	nt	nt
CC(C)NC(=O)N(C)C[C@@H]1OCCCC[C@@H](C)Oc2ccc(NS(=O)(=O)c3ccc(F)cc3)cc2C(=O)N([C@@H](C)CO)C[C@@H]1C	nt	nt	-17	nt	nt	nt	nt	nt
COC(=O)C(C(=O)Nc1ccc(OC)cc1)C1CCCCCC1 (stereo unspecified)	56*	9	nt	1	5	4	40*	66*
SMILES	Mdm2 MdmX PPI	Shn3 inh set2	PAX8 reporter	Gli-Sufu block	Beta cell apopt	CSC inhib	Mdm2 MdmX conf	Full FLuc ctr
CCOC(=O)c1cccc(Nc2nc(-c3cccnc3)nc3ccccc23)c1	70*	25	nt	20	42	92*	36	nt
CC(C)Cn1c2c(c(=O)[nH]c1=O)C(C(F)(F)F)(C(F)(F)F)N=C(CCC1CCCCC1)N2	52*	21	nt	15	39	7	71*	52*
C[C@@H]1CCCCO[C@H](CN(C)Cc2ccccc2)[C@@H](C)CN([C@H](C)CO)C(=O)c2cc(NC(=O)C3CCCCC3)ccc2O1	nt	nt	13	nt	nt	nt	nt	nt
Cc1ccccc1OCCc1c(C)[nH]c(=S)[nH]c1=O	55*	-14	39	9	6	-2	62*	56*
CO[C@H]1CN(C)C(=O)c2ccc(NC(=O)C3CC3)cc2OC[C@@H](C)N(CC2CCCC2)C[C@@H]1C	nt	nt	1	nt	nt	nt	nt	nt
CC(=O)Nc1ccc(Nc2cc(C(C)C)nc3c(-c4ccccc4)c(C)nn23)cc1	55*	26	19	-10	nt	84*	43*	54*
COc1ccc(S(=O)(=O)N(C)C[C@@H]2OCCCC[C@H](C)Oc3ccc(NC(=O)Nc4ccccc4)cc3C(=O)N([C@H](C)CO)C[C@@H]2C)cc1	nt	nt	11	nt	nt	nt	nt	nt
C[C@H](NC(=O)C[C@@H]1CC[C@@H](NC(=O)C2CCOCC2)[C@H](CO)O1)c1ccccc1	nt	nt	-4	nt	nt	nt	nt	nt
CN(C)CC(=O)N1[C@H](C#N)[C@H](c2ccccc2-c2cccc(C(=O)N(C)C)c2)[C@H]1CO	nt	nt	-8	nt	nt	nt	nt	nt
C[C@H](CO)N1C[C@H](C)[C@H](CN(C)S(=O)(=O)c2ccccc2)Oc2ccc(NC(=O)CCC(F)(F)F)cc2C1=O	nt	nt	-2	nt	nt	nt	nt	nt
COc1ccc(Br)cc1/C=C/c1ccc2cccc(O)c2n1	51*	19	44	12	20	28	38	nt
C[C@H](CO)N1C[C@H](C)[C@@H](CN(C)Cc2ccc(C(F)(F)F)cc2)Oc2ccc(NC(=O)C3CCCCC3)cc2CC1=O	nt	nt	-14	nt	nt	nt	nt	nt
COc1cc(OC)c2c(-c3cccc(-c4ccc(O)cc4)c3)cc(=O)oc2c1	73*	6	41	5	nt	nt	56*	43*

Screening data: PubChem BioAssay, several laboratories
